# Assay results as given in PubChem BioAssay (NCATS).
# Records with an inconclusive call do not appear. Where a call stands in place of a potency, no number is given. Active and inactive are the calls of the source. Calls follow the shape of the dose curve; as a rule, active = well fitted curve in the direction sought with a large enough effect; inconclusive = small, poorly fitted or top-dose-only effect, or another doubt; inactive = no such curve, though single readings can be large; an effect the other way counts as inactive or inconclusive.
# Key:
# MCC-13 = experiment: qHTS assay to identify novel small-molecules to repurpose for Merkel cell carcinoma treatment (AID 1296009); conditions: MCC and control cell lines, CellTiter-Glo viability, 72 h; series mostly up to 46 µM; also: nearly all actives have a fitted effect of over 60% in size; also: potency is read from the fitted curve at half-maximal effect
# In short: (§1)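 Cells were treated for 72 hr at 37 degree celsius with compounds in 8- or 11-point dose response. Viability was read by CellTiter-Glo luminescence, normalized to no-cell (cytotoxicity) and DMSO controls.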
# MKL-1 = experiment: as above; conditions: MCC and control cell lines, CellTiter-Glo viability, 72 h; series mostly up to 46 µM
# In short: as §1
# MKL-2 = experiment: as above; conditions: MCC and control cell lines, CellTiter-Glo viability, 72 h; series mostly up to 46 µM
# In short: as §1
# NIH3T3 = experiment: as above; conditions: MCC and control cell lines, CellTiter-Glo viability, 72 h; at 44.8 µM (top of the series) unless noted
# In short: as §1
# UISO = experiment: as above; conditions: MCC and control cell lines, CellTiter-Glo viability, 72 h; series mostly up to 46 µM
# In short: as §1
# WaGa = experiment: as above; conditions: MCC and control cell lines, CellTiter-Glo viability, 72 h; series mostly up to 46 µM
# In short: as §1
# MCC-26 = experiment: as above; conditions: MCC and control cell lines, CellTiter-Glo viability, 72 h; series mostly up to 46 µM
# In short: as §1
# C33A = experiment: Primary qHTS to identify gynecologic anti-cancer compounds using libraries of approved drugs and bioactive compounds (AID 1345084); conditions: Gynecologic cancer cell panel viability, ATPlite luminescence, 48 h; series mostly up to 57.5 µM; also: nearly all actives have a fitted effect of over 55% in size
# In short: (§2)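 Cells, 1,000 per well, were allowed to settle for 16 h at 37 C before compound addition. Five concentrations were tested for 48 h, and viability was read by ATPlite luminescence after 15 min at room temperature.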
# CASKI = experiment: as above; conditions: Gynecologic cancer cell panel viability, ATPlite luminescence, 48 h; series mostly up to 57.5 µM
# In short: as §2
# Es-2 = experiment: as above; conditions: Gynecologic cancer cell panel viability, ATPlite luminescence, 48 h; series mostly up to 57.5 µM
# In short: as §2
# HeLa = experiment: as above; conditions: Gynecologic cancer cell panel viability, ATPlite luminescence, 48 h; series mostly up to 57.5 µM
# In short: as §2
# Hek293T = experiment: as above; conditions: Gynecologic cancer cell panel viability, ATPlite luminescence, 48 h, control line for the selectivity index; series mostly up to 57.5 µM
# In short: as §2
# JEG-3 = experiment: as above; conditions: Gynecologic cancer cell panel viability, ATPlite luminescence, 48 h; series mostly up to 57.5 µM
# In short: as §2
# OV90 = experiment: as above; conditions: Gynecologic cancer cell panel viability, ATPlite luminescence, 48 h; series mostly up to 57.5 µM
# In short: as §2
# SKOV3 = experiment: as above; conditions: Gynecologic cancer cell panel viability, ATPlite luminescence, 48 h; series mostly up to 57.5 µM
# In short: as §2
# Tov112D = experiment: as above; conditions: Gynecologic cancer cell panel viability, ATPlite luminescence, 48 h; series mostly up to 57.5 µM
# In short: as §2
structure (smiles),measurement,setting,value
C[C@H]1COc2c(N3CCN(C)CC3)c(F)cc3c(=O)c(C(=O)O)cn1c23,Potency,MCC-13,inactive
same,Potency,MKL-1,inactive
same,Potency,MKL-2,inactive
same,outcome,NIH3T3,inactive
same,Potency,UISO,inactive
same,Potency,WaGa,inactive
CCS(=O)(=O)Nc1ccc2[nH]c(O)c(C(=Nc3ccc(CN4CCCCC4)cc3)c3ccccc3)c2c1,Potency,MCC-13,5.26 µM (active)
same,Potency,MKL-2,inactive
same,Potency,UISO,20900 nM (active)
CC(C)(C)[N+]([O-])=Cc1ccc(S(=O)(=O)O)cc1S(=O)(=O)O,Potency,MCC-13,inactive
same,Potency,MKL-1,inactive
same,Potency,MKL-2,inactive
same,Potency,UISO,inactive
same,Potency,WaGa,inactive
Cc1cnc(NC(=O)Nc2cc(Br)c(C)cc2OC[C@@H]2CNCCO2)cn1,Potency,MCC-13,inactive
same,Potency,MKL-2,inactive
same,Potency,WaGa,inactive
N#CC(=C(N)Sc1ccc(N)cc1)c1ccccc1C(F)(F)F,Potency,MCC-26,inactive
same,Potency,MKL-1,inactive
same,Potency,MKL-2,inactive
same,Potency,UISO,inactive
same,Potency,WaGa,inactive
C[C@@]12C(=O)OC(=O)[C@@]1(C)C1CCC2O1,Potency,MCC-26,6.62 µM (active)
same,Potency,MKL-2,4.18 µM (active)
same,Potency,WaGa,2960 nM (active)
NC(=NCCCCCCN=C(N)N=C(N)Nc1ccc(Cl)cc1)N=C(N)Nc1ccc(Cl)cc1,Potency,MCC-26,inactive
same,Potency,MKL-2,11.8 µM (active)
CN1CCc2c(c3ccccc3n2Cc2ccc(C(=O)NO)cc2)C1,Potency,MCC-13,inactive
same,Potency,WaGa,20900 nM (active)
same,Potency,C33A,inactive
same,Potency,CASKI,inactive
same,Potency,Es-2,inactive
same,Potency,HeLa,inactive
same,Potency,Hek293T,inactive
same,Potency,JEG-3,inactive
same,Potency,OV90,inactive
same,Potency,SKOV3,inactive
same,Potency,Tov112D,inactive
CCOC(=O)C1=C(C)NC(=S)NC1c1cccc(O)c1 (centres undefined),Potency,MCC-13,1.48 µM (active)
same,Potency,MKL-2,inactive
same,Potency,UISO,148 nM (active)
same,Potency,WaGa,52.6 nM (active)
CC(=O)NCC(=O)N1[C@H]2CC[C@H]1c1cc(Nc3ncc(C(F)(F)F)c(NC4CCC4)n3)ccc12,Potency,MCC-26,3.72 µM (active)
same,Potency,MKL-1,209 nM (active)
same,Potency,MKL-2,23.5 µM (active)
same,Potency,UISO,7430 nM (active)
same,Potency,WaGa,264 nM (active)
CS[C@H]1SC[C@@H]2C(=O)N(C)[C@H](C(C)C)C(=O)OC[C@H](NC(=O)c3cnc4ccccc4n3)C(=O)N[C@H](C)C(=O)N(C)[C@@H]1C(=O)N(C)[C@H](C(C)C)C(=O)OC[C@H](NC(=O)c1cnc3ccccc3n1)C(=O)N[C@H](C)C(=O)N2C,Potency,MCC-13,0.0296 µM (active)
same,Potency,UISO,2.6 nM (active)
same,Potency,WaGa,inactive
Cn1cc(CNCC2CCN(c3ncc(C(=O)NO)cn3)CC2)c2ccccc21,Potency,MCC-13,0.833 µM (active)
same,Potency,MKL-2,0.0332 µM (active)
same,Potency,UISO,264 nM (active)
same,Potency,WaGa,29.6 nM (active)
